ALDH1A1 inh = blocks purified human ALDH1A1 activity. P00352. Purified ALDH1A1, NADH fluorescence, propionaldehyde substrate. Potency, µM (highest dose often 75.3 µM), most hits filed as inhibitors. actives 7.3% (n = 220,000). AID 1030
LMNA splice mod = changes lamin A minigene splicing in HeLa cells; actives 0.01% (n = 200,000); HeLa LMNA splicing GFP/RFP minigene ratio, 48 h; Potency, µM (doses to about 46.1 µM), usual class: inhibitors; AID 1487; active = well fitted inhibition curve with a large enough effect in the signal ratio, with a control signal flat, not every such curve was filed as active; inconclusive = small, poorly fitted or top-dose-only effect, or effect the other way, or a change in a side signal; the % refers to the signal ratio
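S3 HeLa stable clones carrying a lamin A-EGFP splicing minigene plus DsRed2 were seeded at 600 cells/well in Opti-MEM with 2% FBS, pin-dosed and incubated 48 h at 37°C. Acumen cytometry (488 nm) gave the GFP/RFP total-intensity ratio.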
HPGD inh = inhibitors of human 15-hydroxyprostaglandin dehydrogenase (HPGD). actives 4.3% (n = 150,000). Potency, µM, hits mostly inhibitors. P15428. purified HPGD, NADH fluorescence kinetic, PGE2 substrate
Target sequence (P15428 whole entry, looked up): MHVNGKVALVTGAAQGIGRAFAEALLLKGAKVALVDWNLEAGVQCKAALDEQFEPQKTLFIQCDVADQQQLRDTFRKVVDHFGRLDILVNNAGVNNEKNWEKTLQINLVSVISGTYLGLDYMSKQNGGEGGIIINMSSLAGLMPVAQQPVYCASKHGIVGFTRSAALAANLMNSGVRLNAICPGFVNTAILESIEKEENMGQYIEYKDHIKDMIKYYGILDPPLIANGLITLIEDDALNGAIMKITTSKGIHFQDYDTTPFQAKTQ
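NADH formation kinetics: reaction with 30 uM PGE2 and 1 mM NAD+ (final), 20 nM enzyme, Tris-HCl pH 8 with Tween 20, after 15 min compound preincubation at room temperature. Fluorescence change, last versus first of five reads.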
ALOX12 inhib = blocks human 12-lipoxygenase activity; P18054; Potency, µM (series often up to 57.1 µM), hits mostly inhibitors; actives 0.12% (n = 150,000); purified 12-hLO, xylenol orange hydroperoxide absorbance; AID 1452; active = well fitted inhibition curve with a large enough effect; inconclusive = small, poorly fitted or top-dose-only effect; also: nearly all actives have a fitted effect of over 55% in size
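Hydroperoxide formation by human 12-lipoxygenase from 40 uM arachidonic acid was followed colorimetrically via ferric-xylenol orange complex, using the 573/405 nm absorbance ratio. Enzyme concentration was 150 nM, with 30 min reaction at room temperature.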
PNC assembly inh = blocks assembly of the perinucleolar compartment. PC3M PTB-GFP, PNC prevalence imaging, 16 h; stronger effect = lower value. activity change (PNC), negative = inhibition, % at 10 µM. actives 3.1% (n = 140,000);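 active = readout at or below -70, meaning at least 70% loss of cells showing the perinucleolar compartment, a nuclear body marking cancer cells; inconclusive = readout between -30 and a set limit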
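Compounds are pinned in duplicate onto adhered PC3M cells stably expressing GFP-tagged PTB and incubated 16 h at 37 C. Cells are then fixed, nuclei stained with Hoechst, and PNC-positive cells counted.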
Numbers stand for hits; ! = not active in a repeat; [ ] = dose if it differs, or a comment. In the library only some 10% were active in any assay of this set; here they are far more common. Unless noted, calls follow the shape of the dose curve; as a rule, active = well fitted inhibition curve with a large enough effect (not every such curve was filed as active); inconclusive = small, poorly fitted or top-dose-only effect, or another doubt; inactive = no such curve, though single readings can be large or run the other way.

For Cc1ccc(NC(=O)CN2CCSc3ccc(S(=O)(=O)N4CCCC4)cc32)cc1C the results were LMNA splice mod inactive.
For Cc1ccc2cc(CN(Cc3ccc4c(c3)OCO4)Cc3nnnn3Cc3ccco3)c(=O)[nH]c2c1 the results were ALDH1A1 inh 14µM, LMNA splice mod inactive, HPGD inh inactive, ALOX12 inhib inactive and PNC assembly inh inconclusive.
Screening CC(C)NC(=O)CCCOc1ccc(Cl)cc1Cl returned ALDH1A1 inh inactive, LMNA splice mod inactive, HPGD inh 14µM, ALOX12 inhib inactive and PNC assembly inh inactive.
Nc1cc(=O)[nH]c(=S)n1-c1ccccc1 was read as ALDH1A1 inh inactive, LMNA splice mod inactive, HPGD inh inactive, ALOX12 inhib inactive and PNC assembly inh inactive.
For CCOC(=O)C1CCC(CNCc2ccccc2C)CC1 (configuration not stated) the results were ALDH1A1 inh inactive.
COc1ccc(N2CCCn3c2nc2c3c(=O)n(Cc3ccccc3F)c(=O)n2C)cc1 was read as ALDH1A1 inh 8.9µM, LMNA splice mod inactive, HPGD inh inactive, ALOX12 inhib inactive and PNC assembly inh inactive.
For CC(=O)Oc1cccc(N2C(=O)c3ccccc3C2=O)c1 the results were ALDH1A1 inh inactive, LMNA splice mod inactive, HPGD inh inactive, ALOX12 inhib inactive and PNC assembly inh -85.
COc1cccc(-c2nnn(CC(=O)O)n2)c1 was read as ALDH1A1 inh inactive, LMNA splice mod inactive, HPGD inh inactive, ALOX12 inhib inactive and PNC assembly inh -91.
For CC(C)c1ccc(S(=O)(=O)N2CCN(C(=S)NCc3ccco3)CC2)cc1 the results were ALDH1A1 inh inactive, LMNA splice mod inconclusive, HPGD inh 28.2µM, ALOX12 inhib inactive and PNC assembly inh inactive.
Screening CCOc1cc(CNc2ccc(N3CCCC3)cc2)cc(Cl)c1OC returned ALDH1A1 inh 31.6µM, LMNA splice mod inconclusive, HPGD inh inactive, ALOX12 inhib inactive and PNC assembly inh -113.4.
`CC1=C(/C=C/C(C)=C/C=C/C(C)=C/C(=O)O)C(C)(C)CCC1O` (configuration not stated) gave ALDH1A1 inh 6.3µM.
O=C(NC1CC1)c1ccc(Cn2c(SCc3ccc(F)cc3)nc3cccnc32)cc1 was read as LMNA splice mod inactive.
For CC(=O)[C@@H]1[C@@H](C(=O)c2ccc(C)cc2)[C@]2(C(=O)Nc3ccccc32)[C@H]2C=Cc3cc(F)ccc3N12 the results were ALDH1A1 inh inconclusive, LMNA splice mod inconclusive, HPGD inh inactive, ALOX12 inhib inactive and PNC assembly inh inactive.
COc1cccc(-c2nccc(NC3CCNCC3)n2)c1 was read as ALDH1A1 inh inactive, LMNA splice mod inactive, HPGD inh inactive and ALOX12 inhib inactive.
For Cc1nc2nc(SCC(=O)N3CCOCC3)nn2c(C)c1Cc1c(F)cccc1Cl the results were ALDH1A1 inh inconclusive, LMNA splice mod inactive, HPGD inh 8.9µM, ALOX12 inhib inactive and PNC assembly inh inactive.
For O=c1c(Cl)c(Nc2cccc(Cl)c2)cnn1-c1nc2ccccc2s1 the results were ALDH1A1 inh inactive, LMNA splice mod inactive, HPGD inh inactive, ALOX12 inhib inactive and PNC assembly inh inactive.
`COc1cc(C(=O)NC(=S)Nc2ccccc2[N+](=O)[O-])cc(OC)c1OC` gave ALDH1A1 inh 17.8µM and LMNA splice mod inactive.
`Cc1c(C(=O)Nc2ccc3c(c2)CCC3)cccc1[N+](=O)[O-]` gave ALDH1A1 inh 9.5µM, LMNA splice mod inactive, HPGD inh inactive, ALOX12 inhib inactive and PNC assembly inh -114.
Screening NC1=C(O)C(=O)[C@H](c2c[nH]c3ccc(OCc4ccccc4)cc23)O1 returned ALDH1A1 inh inactive[13.5 µM], HPGD inh inactive and ALOX12 inhib inactive[11.4 µM].
O=C(CCN1CCC(c2ccc(Cl)s2)=N1)c1ccc(Cl)s1 was read as ALDH1A1 inh 3.2µM and LMNA splice mod inactive.
For COC(=O)c1c(NC(=O)Nc2ccc(Cl)cc2)sc(C)c1C the results were ALDH1A1 inh inactive, LMNA splice mod inactive, HPGD inh inactive, ALOX12 inhib inactive and PNC assembly inh inactive.
COC(=O)/C=C1\SC(N)=NC1=O was read as ALDH1A1 inh inactive.
CCOC(=O)c1c(N)nn(C(=O)C(C)C)c1-c1ccccc1 was read as ALDH1A1 inh inactive, LMNA splice mod inactive, HPGD inh inactive, ALOX12 inhib inactive and PNC assembly inh inactive.
For COc1ccc(-n2c(Cc3cccn3C)nnc2SCC(=O)Nc2cccc(F)c2)cc1 the results were ALDH1A1 inh 13µM, LMNA splice mod inactive, HPGD inh inactive, ALOX12 inhib inactive and PNC assembly inh inconclusive.
For CC(=O)c1cccc(NC(=O)COC(=O)c2ccc3c(c2)OCCO3)c1 the results were ALDH1A1 inh inactive and LMNA splice mod inactive.
`O[C@H]1[C@H]2c3cc4c(cc3CN3CCC(=C[C@@H]1O)[C@H]23)OCO4` gave ALDH1A1 inh inactive.
`O=C(CSc1nnc(-c2ccncc2)o1)N1CCCCCC1` gave ALDH1A1 inh inactive and LMNA splice mod inactive.
For COc1ccc(OC(C)C(=O)N2CCc3ccccc3C2)cc1 (configuration not stated) the results were ALDH1A1 inh inactive, LMNA splice mod inactive, HPGD inh 25.1µM, ALOX12 inhib inactive and PNC assembly inh inactive.
Screening CS(=O)c1nc(-c2ccc(Br)cc2)cc(-c2ccccc2)c1C#N (configuration not stated) returned ALDH1A1 inh 13µM, LMNA splice mod inconclusive, HPGD inh inactive, ALOX12 inhib inactive and PNC assembly inh inactive.
For CNS(=O)(=O)c1cccc(C(=O)OCc2cc(C(C)=O)ccc2OC)c1 the results were ALDH1A1 inh inconclusive and LMNA splice mod inactive.
For O=S(=O)(c1cc(Cl)ccc1Cl)n1cccn1 the results were ALDH1A1 inh inactive.
`C=CCN1C(c2ccccc2)=CS/C1=C(/C#N)c1nnc(N2CCOCC2)n1-c1ccccc1` gave ALDH1A1 inh 5.6µM, LMNA splice mod inactive, HPGD inh inactive, ALOX12 inhib inactive and PNC assembly inh inactive.
`Clc1ccccc1-c1nnc(-c2ccccc2Cl)o1` gave ALDH1A1 inh inactive, LMNA splice mod inactive, HPGD inh 16µM, ALOX12 inhib inactive and PNC assembly inh inactive.
`Cc1cc(/C=C2/C(=O)NN(c3ccccc3)C2=O)c(C)n1-c1ccc(O)cc1` gave ALDH1A1 inh inconclusive, LMNA splice mod inactive, HPGD inh inactive, ALOX12 inhib inactive and PNC assembly inh inactive.
For O=C(N/N=C1/C(=O)c2cccc3cccc1c23)c1ccc(Cl)cc1 the results were ALDH1A1 inh inconclusive, LMNA splice mod inactive, HPGD inh 28µM, ALOX12 inhib inactive and PNC assembly inh inactive.
Screening O=C(CSc1nc2sc3c(c2c(=O)[nH]1)CCCC3)Nc1ccccc1F returned LMNA splice mod inactive.
CC/C(=N\NC(=O)C(N)=O)c1ccccc1O was read as ALDH1A1 inh inactive, LMNA splice mod inactive, HPGD inh inactive, ALOX12 inhib inactive and PNC assembly inh inactive.
CC(C)CN1CCCC2(CCN(C(=O)c3cccn3C)CC2)C1 was read as ALDH1A1 inh inactive, HPGD inh inactive and ALOX12 inhib inactive.
For O=C(CSc1nnc2ccccn12)Nc1ccc(S(=O)(=O)N2CCOCC2)cc1 the results were ALDH1A1 inh 25µM.
